DT40 TDP1 no CPT – qHTS for Inhibitors of human tyrosyl-DNA phosphodiesterase 1 (TDP1): qHTS in cells in absence of CPT; DT40 Tdp1-/- hTDP1 cells, no CPT, ATP luminescence, 48 h; Potency, µM (highest dose often 46.2 µM), without a hit: top-dose activity change, negative = growth inhibition, hits mostly inhibitors; hit rate 15% among 420,000; also: nearly all actives have a fitted effect of over 55% in size
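A cellular qHTS used chicken DT40 cells lacking endogenous Tdp1 but carrying stably transfected human TDP1. Compounds were applied without camptothecin, and cell growth kinetics were judged by ATP-dependent luminescence after ≥48 hr.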
ELG1 repair inh – qHTS screen for small molecules that inhibit ELG1-dependent DNA repair in human embryonic kidney (HEK293T) cells expressing luciferase-tagged ELG1; HEK293T ELG1-luciferase reporter, luminescence, 16 h; DNA damage induced by 5-fluorouridine; Potency, µM (highest dose often 46.1 µM), without a hit: at the highest dose activity change, negative = inhibition, usual class: inhibitors; hit rate 2.3% among 330,000; AID 504467, 2011; also: nearly all actives have a fitted effect of over 55% in size
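HEK293T cells expressing luciferase-tagged ELG1 (2,000/well) received 5-Fluorouridine plus compound or DMSO for 16 hr at 37 °C. Luciferase was read by ONE-Glo luminescence after 30 min at room temperature.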
VP16 counter – VP16 counterscreen qHTS for inhibitors of ROR gamma transcriptional activity | hit rate 3.5% among 310,000 | Drosophila S2 Gal4-VP16 UAS-luciferase, luminescence, 20 h | AID 2546, 2010 | Potency, µM (titrated, usually from 53.6 µM), for the others: at the highest dose activity, negative = inhibition, hits mostly inhibitors;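 also: Gal4-VP16 expression switched on by copper sulfate through the metallothionein promoter; nearly all actives have a fitted effect of over 50% in size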
RORgamma inh – qHTS for inhibitors of ROR gamma transcriptional activity | Nuclear receptor ROR-gamma (Mus musculus), P51450 | Drosophila S2 Gal4-RORgamma UAS-luciferase reporter, 20 h | Potency, µM (highest dose often 53.6 µM), inactives show at the top dose activity change, negative = inhibition, hits mostly inhibitors | hit rate 5.4% among 310,000; also: nearly all actives have a fitted effect of over 60% in size
Target sequence (P51450 whole entry, looked up, the tested form may be a part): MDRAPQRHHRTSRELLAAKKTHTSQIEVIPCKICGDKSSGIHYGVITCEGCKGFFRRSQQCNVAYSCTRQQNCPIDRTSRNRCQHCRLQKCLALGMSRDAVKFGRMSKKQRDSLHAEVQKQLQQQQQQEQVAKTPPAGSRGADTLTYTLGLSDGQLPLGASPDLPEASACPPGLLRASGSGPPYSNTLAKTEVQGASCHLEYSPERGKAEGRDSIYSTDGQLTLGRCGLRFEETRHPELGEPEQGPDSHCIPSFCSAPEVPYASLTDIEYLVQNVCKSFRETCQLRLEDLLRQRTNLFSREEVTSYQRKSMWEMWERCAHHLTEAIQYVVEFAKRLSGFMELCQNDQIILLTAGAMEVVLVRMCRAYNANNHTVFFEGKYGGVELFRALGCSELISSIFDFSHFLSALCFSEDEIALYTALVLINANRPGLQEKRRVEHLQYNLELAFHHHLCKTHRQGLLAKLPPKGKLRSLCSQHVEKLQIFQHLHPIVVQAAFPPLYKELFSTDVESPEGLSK
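Luminescence from a UAS-regulated Photinus luciferase reporter in stably transfected Drosophila Schneider cells is measured; decreased signal marks ROR gamma inhibition. Fusion expression is induced by 700 uM copper sulfate for 20 hr.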
12-LOX inh – Primary qHTS assay for inhibitors of human arachidonate 12S-lipoxygenase (ALOX12): Round 2; Potency, µM (titrated, usually from 108 µM), inactives show at the top dose activity change, negative = inhibition, usual class: inhibitors; purified 12hLO, xylenol orange hydroperoxide absorbance; hit rate 1.1% among 580,000; Polyunsaturated fatty acid lipoxygenase ALOX12 (Homo sapiens), P18054; AID 1671190, 2021
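Purified human 12hLO (150 nM final) in 25 mM Hepes, 0.01% Triton X-100, pH 7.0 was preincubated 15 min at room temperature with compound. Then 40 uM arachidonic acid was added, 30 min. Hydroperoxide was read by Fe-XO absorbance ratio 573/405 nm.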
TDP1 cell CPT – qHTS for Inhibitors of human tyrosyl-DNA phosphodiesterase 1 (TDP1): qHTS in cells in presence of CPT; chicken DT40 Tdp1-/-;hTDP1 cells + 20 nM CPT, ATP luminescence, 48 h; Potency, µM (top dose mostly 46.2 µM), for the others: at the highest dose activity change, negative = growth inhibition, actives largely listed as inhibitors; hit rate 12% among 420,000; also: nearly all actives have a fitted effect of over 55% in size
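Chicken DT40 Tdp1-/- cells stably complemented with human TDP1 were seeded at 400 cells/well in medium containing 20 nM camptothecin, exposed to pin-transferred compounds, and grown at 37 °C for at least 48 hr. Viability was read as ATP luminescence.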
Starred values were filed as active, the others as inactive; ? = inconclusive; · = no result shown; ! = not confirmed by another sample; [ ] = dose if it differs, or a comment. This is a sample that favours compounds with a hit; in the whole collection about 15% have one here. Calls follow the shape of the dose curve; as a rule, active = well fitted curve in the direction sought with a large enough effect; inconclusive = small, poorly fitted or top-dose-only effect, or another doubt; inactive = no such curve, though single readings can be large; an effect the other way counts as inactive or inconclusive. % is scaled to controls: 0 for no effect and ±100 for the full control effect; potency is read from the fitted curve at half-maximal effect.

SMILES	DT40 TDP1 no CPT	ELG1 repair inh	VP16 counter	RORgamma inh	12-LOX inh	TDP1 cell CPT
COC(=O)c1cc(NCc2c(F)cccc2Cl)ccc1N1CCOCC1	-27%	-9%	13%	34%	16%	?
CCN1CCN(c2ncnc3c2oc2nc(C(C)C)c4c(c23)CCC4)CC1	·	17%	-1%	-16%	·	·
Cc1cccc(Cn2c(=O)n3nc(-c4ccccc4)nc3c3ccccc32)c1	18µM*	·	·	·	-16%	18µM*
CCN(CC)c1ccc(C(=O)N/N=C(\C)c2ccc(OC)c(OC)c2)cc1	26µM*	0%	5%	3%	7%	-4%
CC(C)Cc1ccc(S(=O)(=O)Nc2cccnc2)cc1	?	-2%	?	96%	-10%	?
CCc1ccc(CNC(=O)CCn2ccc3cc(S(=O)(=O)N4CCCC4)ccc32)cc1	?	?	-3%	40%	-15%	21µM*
COc1ccc(/C=N/Nc2nc(C(=O)O)cs2)cc1	1%	?	5µM*	3.5µM*	0%	-4%
COc1ccc2cc(C(=O)NCCCN3CCCC3=O)c(C)nc2c1	·	·	·	·	3%	·
CCOc1ccccc1C(=O)N1CCc2[nH]nc(C(=O)NCCCc3ccccc3)c2C1	·	·	·	·	48%	·
COc1ccc(Cl)cc1C(=O)Nn1c(C)nc2ccccc2c1=O	?	-4%	-7%	5%	11%	?
CCN1CCN(C(=O)c2ccc3c(=O)n(C4CCCC4)c(=S)[nH]c3c2)CC1	?	-8%	14µM*	7.1µM*	0%	-29%
FC(F)(F)c1cccc(NC(=S)NCCc2ccccn2)c1	?	-6%	11µM*	4µM*	-20%	?
CCc1ccc2[nH]c(=O)c(CN(Cc3cccs3)Cc3nnnn3Cc3ccccc3)cc2c1	13µM*	·	·	·	·	?
CN1CCN(S(=O)(=O)c2ccc(Nc3cccc(Cl)c3)c([N+](=O)[O-])c2)CC1	23µM*	3%	·	·	9%	?
CCOC(=O)c1c(NC(=O)c2ccn(CC)n2)sc2c1CCCC2	23µM*	?	·	20%[0.365 µM]	-3%	?
Cc1ccc(OCC(=O)Nc2ccc3nc(SCC(=O)N4CCc5ccccc54)sc3c2)cc1	4%	·	·	·	1%	3%
COc1cccc2cc(C(=O)Nc3ccc(C)cc3)c(=O)oc12	-1%	·	·	·	?	-6%
CC(=O)N1CCN([C@H]2[C@@H]3OC[C@@H](O3)[C@@H](NC(=O)Nc3cccc(C(F)(F)F)c3)[C@@H]2O)CC1	·	·	·	·	-23%	·
c1cc2c(cc1OC1CN(CC3CCCCC3)C1)OCO2	·	·	·	·	6%[12.5 µM]	·
Cc1c(Cl)cccc1NC(=S)N1CCc2ccccc2C1	4%	5%	?	10µM*	-11%	-20%
COc1ccc(-c2cc(N3CCC(NC(=O)Cc4ccsc4)CC3)n[nH]2)cc1	·	·	·	·	69%	·
O=S(=O)(c1ccc(N=C2NN=C(c3cc(F)ccc3F)CS2)cc1)N1CCOCC1	6.5µM*	?	7%	6%	?	8.2µM*
COc1ccc(CCNc2cc(C)nc3c(-c4ccccc4)cnn23)cc1OC	29µM*	?	6%	45%	1%	?
CC(C)[C@H]1COCCS(=O)(=O)N1Cc1ccccc1-c1cccc2c1oc1ccccc12	18µM*	-9%	·	·	-1%	?
CC(C)(C)c1ccc(O)c(NC(=O)c2cc(F)cc(F)c2)c1	·	·	·	·	30%	·
SMILES	DT40 TDP1 no CPT	ELG1 repair inh	VP16 counter	RORgamma inh	12-LOX inh	TDP1 cell CPT
NC(=O)[C@@H]1CN(C(=O)CCn2cccn2)C[C@H]1COc1ccccc1	·	·	·	·	48%	·
CCN(CC)C(=O)c1[nH]cnc1C(=O)NCc1ccc(CNC(=O)OC(C)(C)C)cc1	-20%	-7%	·	·	?	?
Nc1ncnc(Sc2ncccn2)c1[N+](=O)[O-]	1.3µM*	?	7.1µM*	4µM*	-17%	1.2µM*
COc1ccccc1-c1nnc(NC(=O)c2ccc(S(=O)(=O)N(C)CC3CCCO3)cc2)o1 (stereo not drawn)	?	-2%	1µM*	0.71µM*	0%	?
CCc1cc(=O)n(CC(=O)Nc2cc(OC)c(OC)c(OC)c2)c(-c2ccccc2)n1	·	·	·	·	-4%	·
O=C(NN=C(Cc1ccccc1)Cc1ccccc1)c1ccccc1O	?	?	?	3.5µM*	19%	?
CC(C)C(=O)Nc1ccccc1-c1nc2ccccc2[nH]c1=O	8%	6%	·	·	-1%	30%
COc1ccc(CNC(=O)Cc2c(C)c3ccc(OC(C)=O)cc3oc2=O)cc1OC	·	·	·	·	-12%	·
O=C(CCN1CCC(c2ccccc2)C1)c1ccc2c(c1)OCCO2 (stereo not drawn)	1.8µM*	-7%	7.1µM*!	7.1µM*!	-18%	2.1µM*
CC1(C)Cc2c(ccc3ccccc23)C(CCl)N1 (stereo not drawn)	·	·	·	·	5.6µM*	·
Cc1sc(N2CCCC2)nc1-c1ccc(NS(C)(=O)=O)cc1	·	·	·	·	35µM*	·
Cc1sc2cc(C(=O)NC3CC3)[nH]c2c1CN1CCCCC1	·	·	·	·	35%	·
COc1cccc(CC(O)CC2c3c(cc4c(c3OC)OCO4)CCN2C)c1 (stereo not drawn)	15µM*	·	·	·	?	21µM*
Cc1ccc(C(=O)NCC23CCC=C2N(C)C(=O)CC3)cn1 (stereo not drawn)	·	·	·	·	10%	·
O=C1Nc2ccc(Cl)cc2[C@@](C#CC2CC2)(C(F)(F)F)O1	17µM*	·	?	-25%	·	?
Cc1noc([C@@H]2CC(F)(F)CN2S(=O)(=O)c2ccccc2)n1	·	·	·	·	2%	·
COc1cccc(C(=O)N2CCN(c3oc(-c4ccccc4)nc3C#N)CC2)c1	·	·	·	·	-10%	·
Cn1c(/C=C/c2ccccc2[N+](=O)[O-])nc2ccccc2c1=O	?	17%	1%	32%	4%	?
CCc1ccc(NC(=O)C2CCCN(S(=O)(=O)c3ccc4c(c3)CC(C)N4C(C)=O)C2)cc1 (stereo not drawn)	26µM*	?	-11%	-30%	6%	16µM*
Cc1cccc(OCCn2c(=O)sc3ccccc32)c1	?	?	-14%	-9%	183%	?
O=C(NCC(c1ccco1)N1CCCCC1)c1ccc(COc2ccc(Cl)cc2)cc1 (stereo not drawn)	13µM*	·	·	·	?	21µM*
O=C(c1cn(Cc2ccccc2)nc1-c1ccc(Cl)cc1)N1CCN(c2ccccn2)CC1	?	?	·	·	25%	?
Cc1cccc(-c2nc(CN3CCCC(C(=O)NC4CCCC4)C3)c(C)o2)c1 (stereo not drawn)	12µM*	?	1%	-16%	-2%	?
Cc1ccccc1S(=O)(=O)Cc1ccc(C(=O)N2CCN(c3ccccc3F)CC2)o1	?	-22%	3%	9%	-14%	?

Screening data deposited in PubChem by National Center for Advancing Translational Sciences (NCATS).
